Data reported in PubChem BioAssay (Tox21).
Records with an inconclusive call do not appear. Entries that show only a call come without a potency. The source made the active and inactive calls. Calls come from the whole dose curve.

Assay: qHTS assay to identify small molecule agonists of H2AX - cell viability counter screen (AID 1224847); note: top concentration of the series differs between compounds; nearly all actives have a fitted effect of over 30% in size
Conditions: CHO-K1 viability, CellTiter-Glo luminescence, 3 h; series mostly up to 154 µM
Text: National Center for Advancing Translational Sciences [NCATS]
NIH Chemical Genomics Center [NCGC]
U.S. Environmental Protection Agency [EPA]
National Institutes of Environmental Health Sciences [NIEHS]
National Toxicology Program [NTP]
U.S. Food and Drug Administration [FDA]
HTRF phospho-H2AX (Ser139) assay (Cisbio Bioassays, US) enables the quantitative detection of the histone variant H2AX when phosphorylated on serine 139. When double-stranded DNA breaks, either by ionizing radiation or endogenous physiological processes, H2AX becomes phosphorylated at Ser139. This phospho-Ser139 serves as a sensitive biomarker for the detection of such breaks, localizing the site of DNA repair. So, HTRF phospho-H2AX Ser139 is a pertinent assay to study genome stability, the cell cycle, DNA repair, and it serves as a biomarker for cancer, and to understand aging. Wild type CHO-K1 cells were used to identify the inducers of Phospho-H2AX Ser 139 from the Tox21 compound collections. Also cytotoxicity of the Tox21 10K compound library against the CHO-K1 cell line was tested by measuring the cell viability using CellTiter-Glo assay (Promega, Madison, WI).
Tox21 Assay Protocol Summary:
The CHO-K1 cells suspended in culture medium containing 10% FBS were dispensed at 1000 cells/ 3 ul/well in 1536-well white wall/solid bottom plates (Greiner Bio-One North America, NC) using a Multidrop Combi (Thermo Fisher Scientific Inc., Waltham, MA). After the assay plates were incubated at 37C overnight, 23 nl of compounds at 15 concentrations (from 5-48 columns) or positive control (from 1 to 4 columns) were transferred to the assay plates using a Pintool station (Wako, San Diego, CA) into each well resulting in a final DMSO concentration of 0.76%. After 3hr incubation at 37C, 3 uL/well CellTiter-Glo luminescent cell viability reagent (Promega Corporation, Madison, WI) was added using a Flying Reagent Dispenser (FRD) (Aurora Discovery, CA). After incubation at room temperature for 30 min, the luminescence intensity was read using a ViewLux plate reader (PerkinElmer, Waltham, MA).
In the case of `COc1ccc(COC=O)cc1`, the Potency is reported as “inactive”. With `Cc1ccccc1C(=O)O` the Potency was “inactive”. For `CCO[Si](CCCN=C=O)(OCC)OCC`, the Potency was “inactive”. In the case of `OC1OC[C@@H](O)[C@H](O)[C@H]1O` (stereo not given in full), the Potency is reported as “inactive”. In the case of `OCc1ccccn1`, the Potency is reported as “inactive”. For `O=C(O)c1ccc[n+]([O-])c1`, the Potency was “inactive”. With `Fc1ccccc1-c1ccccc1` the Potency was “inactive”. In the case of `C#CC(C)(O)CC(C)C` (stereo not given), the Potency is reported as “inactive”. In the case of `CCC(C(=O)NC(N)=O)c1ccccc1` (stereo not given), the Potency is reported as “inactive”. In the case of `CCCCCN(CCCCC)C(=O)C(CCC(=O)O)NC(=O)c1ccc(Cl)c(Cl)c1` (stereo not given), the Potency is reported as “inactive”. For `C=C(C)C(=O)OCCCCCCCCCCCCCCCCCC`, the activity change, negative = cytotoxicity was 1.51% [at 31.6 µM] (inactive). With `CCCCNc1ccccc1` the Potency was “inactive”. In the case of `CCCOCC(C)OCC(C)O` (stereo not given), the Potency is reported as “inactive”. In the case of `CNc1ncnc2nc[nH]c12`, the Potency is reported as “inactive”. For `COC[C@H](c1ccc(C(F)(F)F)cc1)N1CCN(C2(C)CCN(C(=O)c3c(C)ncnc3C)CC2)C[C@H]1C`, the Potency was “inactive”. For `CCN(CC)S(=O)(=O)c1ccc(C(=O)O)cc1`, the Potency was “inactive”. In the case of `CC(C)(C)N(CCO)CCO`, the Potency is reported as “inactive”. In the case of `Cc1c(F)cc2c(=O)c(C(=O)O)cn3c2c1CCC3C` (stereo not given), the Potency is reported as “inactive”. In the case of `C=C(C)[C@H]1CC=C(C)CC1`, the Potency is reported as “inactive”. For `FC(F)(F)C(F)(F)C(F)(F)C(F)(F)C(F)(F)C(F)(F)C(F)(F)C(F)(F)C(F)(F)C(F)(F)F`, the activity change, negative = cytotoxicity was 0.329% [at 14 µM] (inactive). For `O=Cc1ccccc1[N+](=O)[O-]`, the Potency was “inactive”. For `CCOC(=O)Cn1c(=O)sc2cccc(Cl)c21`, the Potency was “inactive”. For `NCCNC(=O)c1ccc(Cl)cn1`, the Potency was “inactive”. In the case of `c1ccc(SCCSc2ccccc2)cc1`, the Potency is reported as “inactive”. For `Cc1ncc(CSSCc2cnc(C)c(O)c2CO)c(CO)c1O`, the Potency was “inactive”. In the case of `COC(=O)C1=C(C)NC(C)=C(C(=O)OCC(C)=O)C1c1ccccc1[N+](=O)[O-]` (stereo not given), the Potency is reported as “inactive”. With `[O-][N+](=Nc1ccccc1)c1ccccc1` the Potency was “inactive”. For `NC(CS)C(=O)O` (stereo not given), the Potency was “inactive”. For `CCC(C)OC(=O)N1CCCCC1CCO` (stereo not given), the Potency was “inactive”. In the case of `CCCC(C)C(=O)O` (stereo not given), the Potency is reported as “inactive”. For `N[C@@H](CS)C(=O)O`, the Potency was “inactive”. In the case of `C=C(C)[C@@H]1CCC2=CC(=O)C[C@@H](C)[C@]2(C)C1`, the Potency is reported as “inactive”. In the case of `O=C(O)/C=C/c1ccc(Cn2ccnc2)cc1`, the Potency is reported as “inactive”. For `NC(=O)c1ncn([C@@H]2O[C@H](CO)[C@@H](O)[C@H]2O)c1N`, the Potency was “inactive”. For `CCCCOCC(C)OCC(C)O` (stereo not given), the Potency was “inactive”. In the case of `CC(C=O)Cc1ccc(C(C)C)cc1` (stereo not given), the Potency is reported as “inactive”. In the case of `NS(=O)(=O)c1cc2c(cc1Cl)NC(CSCc1ccccc1)=NS2(=O)=O`, the Potency is reported as “inactive”. For `CCN1CCN(c2cc3c(cc2F)c(=O)c(C(=O)O)cn3C2CC2)CC1`, the Potency was “inactive”. With `CCCCCCOC(=O)c1ccccc1O` the Potency was “inactive”. With `C=C[Si](OC)(OC)OC` the Potency was “inactive”.
